The values below come from the supplement of paper PMC10849652.

About 7,900 targets were measured; listed, in parts, are those with a hit and a random draw of the rest. About 0.6% of all pairs of compound and target were hits. Values without a mark were called inactive.

UniProt Q9UBS8, sequence (Q9UBS8 whole entry, looked up): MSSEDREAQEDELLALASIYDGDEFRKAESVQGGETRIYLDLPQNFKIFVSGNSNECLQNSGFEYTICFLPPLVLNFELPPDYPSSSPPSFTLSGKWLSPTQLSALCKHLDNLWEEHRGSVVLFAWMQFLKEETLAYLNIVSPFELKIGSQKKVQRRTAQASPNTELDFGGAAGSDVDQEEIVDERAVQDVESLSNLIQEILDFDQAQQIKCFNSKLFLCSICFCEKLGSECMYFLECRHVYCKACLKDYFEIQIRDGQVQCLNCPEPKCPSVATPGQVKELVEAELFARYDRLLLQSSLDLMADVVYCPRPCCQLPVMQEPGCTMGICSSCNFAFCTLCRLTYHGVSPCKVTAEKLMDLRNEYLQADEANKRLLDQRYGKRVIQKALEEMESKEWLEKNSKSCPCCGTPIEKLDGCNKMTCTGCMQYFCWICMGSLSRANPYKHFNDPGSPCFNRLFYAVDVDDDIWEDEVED
UniProt Q06609, sequence (Q06609 whole entry, looked up): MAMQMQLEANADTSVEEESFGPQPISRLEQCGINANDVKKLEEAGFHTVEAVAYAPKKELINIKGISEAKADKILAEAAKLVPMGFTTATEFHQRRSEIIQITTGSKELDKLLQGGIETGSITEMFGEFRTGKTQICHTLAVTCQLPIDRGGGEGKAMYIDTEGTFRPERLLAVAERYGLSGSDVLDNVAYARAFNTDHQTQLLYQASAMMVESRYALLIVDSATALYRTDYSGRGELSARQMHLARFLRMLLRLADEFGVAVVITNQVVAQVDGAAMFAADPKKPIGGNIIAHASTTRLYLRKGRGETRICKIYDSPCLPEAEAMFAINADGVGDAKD
UniProt Q86VR2, sequence (Q86VR2 whole entry, looked up): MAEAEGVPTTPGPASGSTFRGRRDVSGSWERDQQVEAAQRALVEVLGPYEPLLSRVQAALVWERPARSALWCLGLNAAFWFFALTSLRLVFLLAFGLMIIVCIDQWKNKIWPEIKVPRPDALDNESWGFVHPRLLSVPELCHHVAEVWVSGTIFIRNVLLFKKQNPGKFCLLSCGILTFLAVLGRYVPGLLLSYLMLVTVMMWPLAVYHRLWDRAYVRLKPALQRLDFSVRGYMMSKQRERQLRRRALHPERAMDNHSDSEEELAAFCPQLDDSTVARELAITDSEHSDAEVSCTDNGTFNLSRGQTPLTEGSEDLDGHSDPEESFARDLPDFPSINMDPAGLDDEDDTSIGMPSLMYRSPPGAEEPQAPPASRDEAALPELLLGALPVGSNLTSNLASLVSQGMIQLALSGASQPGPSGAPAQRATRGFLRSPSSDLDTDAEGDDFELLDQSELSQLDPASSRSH
UniProt Q5T8P6, sequence (Q5T8P6 whole entry, looked up): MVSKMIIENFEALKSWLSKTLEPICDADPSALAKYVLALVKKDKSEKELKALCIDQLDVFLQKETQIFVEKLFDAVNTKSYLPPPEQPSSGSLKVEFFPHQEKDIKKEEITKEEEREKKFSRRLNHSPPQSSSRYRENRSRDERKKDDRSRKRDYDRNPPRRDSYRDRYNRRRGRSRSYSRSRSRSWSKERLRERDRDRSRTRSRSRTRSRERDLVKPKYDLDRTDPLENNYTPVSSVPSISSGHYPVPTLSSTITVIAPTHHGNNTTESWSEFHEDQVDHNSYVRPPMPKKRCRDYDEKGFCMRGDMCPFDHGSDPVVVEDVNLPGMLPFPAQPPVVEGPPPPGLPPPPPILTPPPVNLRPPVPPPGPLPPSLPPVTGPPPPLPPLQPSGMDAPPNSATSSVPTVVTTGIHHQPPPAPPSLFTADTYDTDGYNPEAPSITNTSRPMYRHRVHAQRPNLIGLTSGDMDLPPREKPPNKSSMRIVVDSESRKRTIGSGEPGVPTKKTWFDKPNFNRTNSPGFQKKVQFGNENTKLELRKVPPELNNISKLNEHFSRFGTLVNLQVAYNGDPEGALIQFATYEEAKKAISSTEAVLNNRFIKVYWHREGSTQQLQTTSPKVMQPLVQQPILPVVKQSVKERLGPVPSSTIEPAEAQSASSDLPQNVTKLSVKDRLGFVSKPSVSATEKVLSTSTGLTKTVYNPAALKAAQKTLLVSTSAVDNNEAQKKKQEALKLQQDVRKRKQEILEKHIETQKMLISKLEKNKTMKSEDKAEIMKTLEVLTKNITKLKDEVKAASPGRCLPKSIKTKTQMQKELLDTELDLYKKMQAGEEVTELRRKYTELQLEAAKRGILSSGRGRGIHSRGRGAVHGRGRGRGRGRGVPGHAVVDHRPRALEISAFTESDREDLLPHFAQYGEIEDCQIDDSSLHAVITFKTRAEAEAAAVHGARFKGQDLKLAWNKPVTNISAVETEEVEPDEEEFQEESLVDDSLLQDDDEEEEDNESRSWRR
UniProt Q96I25, sequence (Q96I25 whole entry, looked up): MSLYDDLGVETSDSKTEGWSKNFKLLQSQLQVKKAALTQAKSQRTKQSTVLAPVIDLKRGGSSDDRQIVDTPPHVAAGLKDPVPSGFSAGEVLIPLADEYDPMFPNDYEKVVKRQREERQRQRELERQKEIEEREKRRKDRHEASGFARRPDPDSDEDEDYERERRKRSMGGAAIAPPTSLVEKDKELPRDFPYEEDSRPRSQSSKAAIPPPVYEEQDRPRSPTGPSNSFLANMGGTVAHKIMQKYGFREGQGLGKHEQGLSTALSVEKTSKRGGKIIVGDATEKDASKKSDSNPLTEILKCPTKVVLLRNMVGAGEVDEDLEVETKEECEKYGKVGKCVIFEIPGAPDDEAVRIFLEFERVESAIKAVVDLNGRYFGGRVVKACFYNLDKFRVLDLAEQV
UniProt O94885, sequence (O94885 whole entry, looked up): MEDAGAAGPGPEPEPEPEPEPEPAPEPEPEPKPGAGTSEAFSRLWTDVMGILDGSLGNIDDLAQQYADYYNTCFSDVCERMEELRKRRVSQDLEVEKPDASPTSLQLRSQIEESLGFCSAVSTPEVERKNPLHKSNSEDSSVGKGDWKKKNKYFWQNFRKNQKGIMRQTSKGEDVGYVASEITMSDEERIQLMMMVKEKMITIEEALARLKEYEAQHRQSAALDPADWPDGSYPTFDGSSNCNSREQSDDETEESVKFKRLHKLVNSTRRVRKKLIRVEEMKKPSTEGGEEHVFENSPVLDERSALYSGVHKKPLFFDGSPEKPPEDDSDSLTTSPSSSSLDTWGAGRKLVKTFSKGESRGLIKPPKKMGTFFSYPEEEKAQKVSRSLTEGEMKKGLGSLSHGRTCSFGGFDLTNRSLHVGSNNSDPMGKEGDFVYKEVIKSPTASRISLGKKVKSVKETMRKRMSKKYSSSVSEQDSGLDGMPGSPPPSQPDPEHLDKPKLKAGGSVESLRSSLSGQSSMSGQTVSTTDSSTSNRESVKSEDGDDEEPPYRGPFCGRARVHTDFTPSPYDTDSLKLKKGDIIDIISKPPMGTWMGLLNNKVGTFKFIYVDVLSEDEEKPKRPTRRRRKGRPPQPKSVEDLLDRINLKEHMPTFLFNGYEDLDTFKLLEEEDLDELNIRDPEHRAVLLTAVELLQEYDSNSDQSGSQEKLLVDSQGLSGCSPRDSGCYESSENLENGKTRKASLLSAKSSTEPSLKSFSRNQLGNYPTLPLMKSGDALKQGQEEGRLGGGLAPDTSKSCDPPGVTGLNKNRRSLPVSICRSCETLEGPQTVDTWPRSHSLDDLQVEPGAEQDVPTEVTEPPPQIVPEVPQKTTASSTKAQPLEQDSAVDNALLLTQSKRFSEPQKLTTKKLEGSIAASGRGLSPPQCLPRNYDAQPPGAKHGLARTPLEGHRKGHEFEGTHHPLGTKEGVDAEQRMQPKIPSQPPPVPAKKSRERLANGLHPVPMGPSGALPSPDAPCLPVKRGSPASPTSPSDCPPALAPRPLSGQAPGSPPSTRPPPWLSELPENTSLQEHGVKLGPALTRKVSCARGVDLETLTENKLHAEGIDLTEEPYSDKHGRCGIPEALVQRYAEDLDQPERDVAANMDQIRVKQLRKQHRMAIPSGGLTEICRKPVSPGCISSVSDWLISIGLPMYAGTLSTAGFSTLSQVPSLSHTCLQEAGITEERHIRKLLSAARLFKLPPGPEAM
UniProt Q8N5L8, sequence (Q8N5L8 whole entry, looked up): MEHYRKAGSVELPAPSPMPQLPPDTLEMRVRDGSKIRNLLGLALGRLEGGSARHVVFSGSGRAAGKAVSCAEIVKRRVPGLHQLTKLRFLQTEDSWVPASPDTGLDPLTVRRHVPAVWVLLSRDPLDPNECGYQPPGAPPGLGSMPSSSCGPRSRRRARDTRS
UniProt O43818, sequence (O43818 whole entry, looked up): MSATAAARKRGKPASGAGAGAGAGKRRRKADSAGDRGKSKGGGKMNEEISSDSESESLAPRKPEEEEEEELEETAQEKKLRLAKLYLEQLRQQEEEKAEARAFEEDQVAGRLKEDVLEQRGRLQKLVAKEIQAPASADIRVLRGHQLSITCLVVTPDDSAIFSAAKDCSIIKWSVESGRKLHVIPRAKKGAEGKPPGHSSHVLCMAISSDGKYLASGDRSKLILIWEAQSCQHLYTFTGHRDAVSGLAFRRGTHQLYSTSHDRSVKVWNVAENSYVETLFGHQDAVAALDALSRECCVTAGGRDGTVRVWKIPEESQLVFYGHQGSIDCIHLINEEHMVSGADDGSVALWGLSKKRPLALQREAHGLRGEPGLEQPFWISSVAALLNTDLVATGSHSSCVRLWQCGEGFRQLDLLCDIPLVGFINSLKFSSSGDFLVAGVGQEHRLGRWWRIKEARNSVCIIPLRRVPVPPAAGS
UniProt Q9NSI8, sequence (Q9NSI8 whole entry, looked up): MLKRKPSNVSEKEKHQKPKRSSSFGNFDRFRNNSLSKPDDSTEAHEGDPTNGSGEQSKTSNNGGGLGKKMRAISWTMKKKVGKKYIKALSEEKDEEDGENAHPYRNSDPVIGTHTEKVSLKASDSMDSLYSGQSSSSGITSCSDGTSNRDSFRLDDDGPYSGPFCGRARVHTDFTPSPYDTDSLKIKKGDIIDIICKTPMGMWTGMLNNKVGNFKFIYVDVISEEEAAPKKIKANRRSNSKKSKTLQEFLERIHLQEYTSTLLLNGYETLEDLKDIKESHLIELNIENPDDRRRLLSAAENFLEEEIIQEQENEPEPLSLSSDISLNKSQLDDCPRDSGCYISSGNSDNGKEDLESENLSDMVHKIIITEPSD

Compound in the first experiment: CC1=C(SC2=C1C(=N[C@H](C3=NN=C(N32)C)CC(=O)N)C4=CC=C(C=C4)Cl)C
The experiment is described as follows: log2 fold change, soluble protein after heating vs DMSO (PISA); higher = thermal stabilisation; K562 cells, 10 uM, 30 min; active = over 0.2 and 3.5 SD of the protein, either way, in both replicates (recomputed). The essentials:
(§1)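 Thermal stability values are relative to control samples and come from duplicates. They are expressed as log2 fold changes. For measurement, K562 cells (2×10^6 cells/mL) received 10 μM compound for 30 min, and aliquots were heated for 3 min over 48°C-58°C, pooled, and extracted at 4°C in PBS with 0.5% NP-40. Soluble protein, the supernatant after 21,000xg for 90 min, was quantified by TMTpro 16plex LC-MS/MS with equalised channel sums.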
Regarding RHOXF2 (UniProt Q9BQY4), the log2 fold change is -0.031.

For the target RSPRY1 (UniProt Q96DX4), the log2 fold change was 0.024.

As for RNF14 (UniProt Q9UBS8), the log2 fold change is -0.005.

Regarding SCAMP2 (UniProt H3BUB6), the log2 fold change was -0.017.

For the target RPS3A (UniProt P61247), the log2 fold change is -0.162.

RBM17 (UniProt Q96I25): the log2 fold change is 0.017.

Turning to RAD50 isoform 2 (UniProt Q92878), the log2 fold change is 0.017.

Turning to SLBP (UniProt Q14493), the log2 fold change was -0.056.

For the target RNPEP (UniProt Q9H4A4), the log2 fold change is 0.05.

Turning to SAMSN1 isoform 3 (UniProt Q9NSI8), the log2 fold change was 0.014.

Take RBM26 isoform 2 (UniProt Q5T8P6): the log2 fold change is 0.016.

Turning to SENP6 (UniProt Q9GZR1), the log2 fold change is 0.014.

Consider RUFY1 (UniProt Q96T51), for which the log2 fold change is -0.029.

Consider RAVER1 (UniProt E9PAU2), for which the log2 fold change was -0.204.

On to SGPL1 (UniProt O95470), for which the log2 fold change was -0.014.

Turning to RSL1D1 (UniProt O76021), the log2 fold change was -0.349.

Consider RAB5IF isoform 5 (UniProt Q9BUV8), for which the log2 fold change was 0.101.

For the target RECQL (UniProt P46063), the log2 fold change was 0.087.

For SIRT2 (UniProt Q8IXJ6), the log2 fold change was 0.107.

Take RAD51 (UniProt Q06609): the log2 fold change was 0.142.

Take SDHAF2 (UniProt Q9NX18): the log2 fold change is 0.078.

On to RRP9 (UniProt O43818), for which the log2 fold change is -0.136.

RALA (UniProt P11233): the log2 fold change was 0.046.

As to RPP25L (UniProt Q8N5L8), the log2 fold change was -0.018.

Turning to SCYL3 isoform 2 (UniProt Q8IZE3), the log2 fold change was -0.006.

For the target RRP12 (UniProt Q5JTH9), the log2 fold change was -0.068.

Consider RETREG3 (UniProt Q86VR2), for which the log2 fold change is 0.085.

As for RNF220 (UniProt Q5VTB9), the log2 fold change is 0.072.

Take RB1CC1 (UniProt Q8TDY2): the log2 fold change is 0.096.

As to ROCK2 (UniProt O75116), the log2 fold change is 0.003.

As for RTF2 (UniProt Q9BY42), the log2 fold change was -0.009.

Consider RAB33B (UniProt Q9H082), for which the log2 fold change was -0.028.

Take SASH1 (UniProt O94885): the log2 fold change is 0.092.

With RELA (UniProt Q04206), the log2 fold change was 0.056.

With RPTOR (UniProt Q8N122), the log2 fold change was -0.015.

On to RPS5 (UniProt P46782), for which the log2 fold change is -0.144.

For RPS6KA2 isoform 2 (UniProt Q15349), the log2 fold change was 0.045.

Compound in the next experiment: CC1=C2C(=CC=C1)N=C(N(C2=O)C3=CC=CC=C3C)CN4C=NC5=C(N=CN=C54)N
The description is as above. The procedure, abridged: as §1
Turning to RHOXF2 (UniProt Q9BQY4), the log2 fold change was 0.024.

As for RSPRY1 (UniProt Q96DX4), the log2 fold change was 0.012.

RNF14 (UniProt Q9UBS8): the log2 fold change was -0.048.

In the case of SCAMP2 (UniProt H3BUB6), the log2 fold change was 0.308.

For the target RPS3A (UniProt P61247), the log2 fold change is -0.139.

For RBM17 (UniProt Q96I25), the log2 fold change was 0.049.

With RAD50 isoform 2 (UniProt Q92878), the log2 fold change was 0.061.

For SLBP (UniProt Q14493), the log2 fold change was 0.042.

In the case of RNPEP (UniProt Q9H4A4), the log2 fold change was 0.047.

In the case of SAMSN1 isoform 3 (UniProt Q9NSI8), the log2 fold change was 0.025.

With RBM26 isoform 2 (UniProt Q5T8P6), the log2 fold change is 0.144.

For SENP6 (UniProt Q9GZR1), the log2 fold change was 0.048.

Take RUFY1 (UniProt Q96T51): the log2 fold change is 0.041.

On to RAVER1 (UniProt E9PAU2), for which the log2 fold change was 0.283.

For the target SGPL1 (UniProt O95470), the log2 fold change was 0.005.

On to RSL1D1 (UniProt O76021), for which the log2 fold change is -0.241.

As to RAB5IF isoform 5 (UniProt Q9BUV8), the log2 fold change is 0.024.

Take RECQL (UniProt P46063): the log2 fold change is 0.015.

As to SIRT2 (UniProt Q8IXJ6), the log2 fold change is 0.105.

RAD51 (UniProt Q06609): the log2 fold change was -0.037.

Consider SDHAF2 (UniProt Q9NX18), for which the log2 fold change was -0.013.

Consider RRP9 (UniProt O43818), for which the log2 fold change is 0.02.

With RALA (UniProt P11233), the log2 fold change was 0.027.

With RPP25L (UniProt Q8N5L8), the log2 fold change is 0.026.

On to SCYL3 isoform 2 (UniProt Q8IZE3), for which the log2 fold change was 0.055.

As for RRP12 (UniProt Q5JTH9), the log2 fold change is 0.045.

RETREG3 (UniProt Q86VR2): the log2 fold change is 0.007.

On to RNF220 (UniProt Q5VTB9), for which the log2 fold change is 0.14.

With RB1CC1 (UniProt Q8TDY2), the log2 fold change is 0.032.

Take ROCK2 (UniProt O75116): the log2 fold change is 0.085.

RTF2 (UniProt Q9BY42): the log2 fold change is 0.068.

As for RAB33B (UniProt Q9H082), the log2 fold change is 0.116.

On to SASH1 (UniProt O94885), for which the log2 fold change is 0.037.

With RELA (UniProt Q04206), the log2 fold change was 0.03.

Take RPTOR (UniProt Q8N122): the log2 fold change is 0.095.

Consider RPS5 (UniProt P46782), for which the log2 fold change was -0.214.

For the target RPS6KA2 isoform 2 (UniProt Q15349), the log2 fold change is 0.087.
